Assay [1] deals with Plasmodium falciparum Sir2 (PF13_0152, Sir2A). As to the kind of experiment: Plasmodium falciparum Sir2A binding compounds – biochemical, small-molecule microarray, 635 nm fluorescence, primary screen (AID 1098).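 Note: score merges spot fluorescence intensity with its signal-to-noise ratio.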 To be noted: fluorescence 635 nm, higher = more signal.
Assay [2] is described as follows: probe aDKK1 binding to arrayed compounds – biochemical, biotinylated probe, 635/667 nm fluorescence, primary screen (AID 1099).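 Note: score merges 667nm spot fluorescence with signal to noise across triplicate slides.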 To be noted: small-molecule microarray, higher = more signal.
Assay [3] can be described thus: probe aCHRDL2 binding to arrayed compounds – biochemical, biotinylated probe, 635/667 nm fluorescence, primary screen (AID 1100). The settings on record: small-molecule microarray, higher = more signal.
Assay [4] can be described thus: change in splice reporter luminescence, either direction, cell-based, HEK293, spliceosome inhibition project, primary screen (AID 1101).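 Note: HEK293 cells carrying a splicing-competent luciferase reporter gene; test concentration not given here.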 To be noted: HEK293 splicing luciferase reporter, 24 h, higher = more signal, called active from +8 up or from −8 down. (In general: Reporter assays use an easily measured gene product as a stand-in for the process of interest.)
The target in assay [5] is Fibroblast growth factor 10 (Homo sapiens) (UniProt O15520). As to the kind of experiment: compounds binding fibroblast growth factor 10 – biochemical, small-molecule microarray, 635 nm fluorescence, primary screen (AID 1102). The settings on record: FGF10 binding, fluorescence 635 nm, higher = more signal.
Sequence of Fibroblast growth factor 10 (Homo sapiens) (O15520 whole entry, looked up): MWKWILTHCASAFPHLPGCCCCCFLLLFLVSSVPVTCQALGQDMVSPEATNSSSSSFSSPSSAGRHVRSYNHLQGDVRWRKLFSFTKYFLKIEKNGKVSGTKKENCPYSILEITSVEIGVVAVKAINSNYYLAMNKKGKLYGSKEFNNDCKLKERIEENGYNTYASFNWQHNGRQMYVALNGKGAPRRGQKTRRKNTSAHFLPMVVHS
The test system of assay [6] is glycogen synthase kinase-3 (GSK3A per assay name; protocol says GSK3B). Kind of assay: compounds binding glycogen synthase kinase-3 – biochemical, small-molecule microarray, 635 nm fluorescence, GSK3A, primary screen (AID 1103). Note: the record names both GSK3A and GSK3B. To be noted: fluorescence 635 nm, higher = more signal.
Assay [7] deals with Epidermal growth factor receptor (Homo sapiens) (UniProt P00533). As to the kind of experiment: compounds binding epidermal growth factor receptor – biochemical, small-molecule microarray, 635 nm fluorescence, primary screen (AID 1104).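 Note: score merges 667 nm emission intensity with spot signal to noise over triplicate slides.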 The settings on record: EGFR binding, higher = more signal.
Sequence of Epidermal growth factor receptor (Homo sapiens) (P00533 whole entry, looked up): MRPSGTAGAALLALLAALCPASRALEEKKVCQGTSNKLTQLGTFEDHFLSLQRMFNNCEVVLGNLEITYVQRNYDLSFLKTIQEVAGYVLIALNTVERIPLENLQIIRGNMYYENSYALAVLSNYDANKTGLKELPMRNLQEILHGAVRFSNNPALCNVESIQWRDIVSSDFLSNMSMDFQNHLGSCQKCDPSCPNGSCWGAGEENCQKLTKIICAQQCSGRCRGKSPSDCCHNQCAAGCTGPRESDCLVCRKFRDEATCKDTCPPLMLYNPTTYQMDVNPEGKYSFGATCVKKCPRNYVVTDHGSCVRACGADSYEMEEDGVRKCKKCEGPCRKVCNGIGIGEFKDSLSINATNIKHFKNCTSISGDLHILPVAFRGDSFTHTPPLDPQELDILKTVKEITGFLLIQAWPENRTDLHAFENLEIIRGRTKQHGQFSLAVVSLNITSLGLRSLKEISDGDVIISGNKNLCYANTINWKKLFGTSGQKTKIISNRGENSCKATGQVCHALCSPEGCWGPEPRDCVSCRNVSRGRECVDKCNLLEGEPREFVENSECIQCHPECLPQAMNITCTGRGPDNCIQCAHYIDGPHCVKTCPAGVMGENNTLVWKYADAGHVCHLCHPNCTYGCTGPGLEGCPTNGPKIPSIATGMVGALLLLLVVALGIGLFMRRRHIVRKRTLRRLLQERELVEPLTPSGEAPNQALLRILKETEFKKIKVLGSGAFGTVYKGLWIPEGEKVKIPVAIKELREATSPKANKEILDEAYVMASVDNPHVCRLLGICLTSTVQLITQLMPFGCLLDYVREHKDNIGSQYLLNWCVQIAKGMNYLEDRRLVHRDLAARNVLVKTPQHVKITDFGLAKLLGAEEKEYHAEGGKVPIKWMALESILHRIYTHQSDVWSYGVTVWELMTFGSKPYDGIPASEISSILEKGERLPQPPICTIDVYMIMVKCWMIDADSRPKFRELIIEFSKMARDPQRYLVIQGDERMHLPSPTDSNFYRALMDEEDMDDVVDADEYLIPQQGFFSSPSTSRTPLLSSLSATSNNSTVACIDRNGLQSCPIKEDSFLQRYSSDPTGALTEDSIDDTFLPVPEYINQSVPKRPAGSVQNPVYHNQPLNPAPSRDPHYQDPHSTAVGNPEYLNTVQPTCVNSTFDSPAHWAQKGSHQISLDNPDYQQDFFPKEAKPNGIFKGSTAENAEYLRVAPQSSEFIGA
Assay [8] addresses Follistatin-related protein 3 (Homo sapiens) (UniProt O95633). As to the kind of experiment: compounds binding follistatin-related protein 3 – biochemical, small-molecule microarray, 635 nm fluorescence, primary screen (AID 1105).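 Note: score merges emission near 667 nm and signal to noise per printed spot across three slides.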 The settings on record: FSTL3 binding, higher = more signal.
Assay [9] has as its target Dickkopf-related protein 1 (Homo sapiens) (UniProt O94907). As to the kind of experiment: small molecules binding DKK1 protein – biochemical, small-molecule microarray, 635 nm fluorescence scan, primary screen (AID 1106).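 Note: score merges emission near 667 nm with signal to noise over three replicate slides.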 The settings on record: higher = more signal.
Assay [10] concerns Inhibin beta A chain (activin A). Kind of assay: small molecules binding activin A – biochemical, small-molecule microarray, 635 nm fluorescence scan, primary screen (AID 1107).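 Note: mouse activin A protein probed at 4.33 µg/mL on printed slides; score merges bound-protein fluorescence near 667 nm with spot signal-to-noise.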 The settings on record: INHBA, higher = more signal.
Assay [11] concerns Human papillomavirus type 1a protein E7 (residues 44-93). As to the kind of experiment: small molecules binding HPV E7 44-93 – biochemical, small-molecule microarray, residues 44-93, 635 nm fluorescence, primary screen (AID 1108).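 Note: E7 fragment applied at 1 µg/mL in TBST for 1 h at 4 C; score combines spot fluorescence with its signal to noise ratio.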 The settings on record: fluorescence 635 nm, higher = more signal.
A short description of assay [12]: hepatitis C replication reporter changes, two-sided – Huh7 cells, luciferase reporter, HCV replication inhibitor project, primary screen (AID 1109).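 Note: huh7 hepatoma cells harbouring a luciferase neomycin HCV replicon reporter; luciferase luminescence as measure of HCV replicon replication; test concentration not given here.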 To be noted: Huh7 HCV replicon luciferase reporter, 48 h; higher = more signal.
Assay [13] has as its target Left-right determination factor 2 (Homo sapiens) (UniProt O00292). As to the kind of experiment: small molecules binding LEFTY2 protein – biochemical, small-molecule microarray, 635 nm fluorescence scan, primary screen (AID 1110). The settings on record: higher = more signal.
Assay [14] deals with Calmodulin-1 (Homo sapiens) (UniProt P0DP23). As to the kind of experiment: small molecules binding calmodulin-1 with EGTA – biochemical, small-molecule microarray, Cy5-labelled CALM1, profiling panel (AID 1111).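 Note: labelled calmodulin applied in Tris saline Tween buffer holding calcium plus EGTA and DTT.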 To be noted: Cy5-CALM1 binding fluorescence, higher = more signal.
Assay [15] has the same target. Kind of assay: small molecules binding Ca-loaded calmodulin-1 – biochemical, small-molecule microarray, Cy5-labelled CALM1, plus calcium, artefact control for SMM control-protein annotation, profiling panel (AID 1112).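 Note: score merges spot fluorescence with signal to noise from triplicate slides.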 The settings on record: Cy5-CALM1 binding fluorescence, higher = more signal.
The nature of assay [16]: probe aWnt5a binding to arrayed compounds – biochemical, biotinylated probe, 635/667 nm fluorescence, primary screen (AID 1113).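 Note: score merges 667 nm fluorescence intensity with signal-to-noise per printed feature.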 The settings on record: small-molecule microarray, higher = more signal.
A short description of assay [17]: probe aShh binding to arrayed compounds – biochemical, biotinylated probe, 635/667 nm fluorescence, primary screen (AID 1114).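 Note: probe is biotin-labelled aShh protein from a stem cell growth factor screen; measures binding of labelled protein to compounds printed on the slide; score merges feature fluorescence at 667 nm with signal-to-noise.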 The settings on record: small-molecule microarray, higher = more signal.
A short description of assay [18]: probe aNog binding to arrayed compounds – biochemical, biotinylated probe, 635/667 nm fluorescence, primary screen (AID 1115).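 Note: probe is biotinylated aNog protein used at 0.15 µg/mL for 1 h at 4 C; z-score combines 667 nm fluorescence of each spot with its signal to noise.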 The settings on record: small-molecule microarray, higher = more signal.
Assay [19] addresses Torsin-1A-interacting protein 1 (Homo sapiens) (UniProt Q5JTV8). As to the kind of experiment: compound microarray binding of lysate hLAP1 – cell lysate, small-molecule microarray, COS7 lysate, 635/667 nm fluorescence, primary screen (AID 1116). The settings on record: 635 nm fluorescence, higher = more signal.
Assay [20] has as its target Alpha-bungarotoxin (Bungarus multicinctus) (UniProt P60615). Kind of assay: compounds binding labelled alpha-BTX control protein – biochemical, small-molecule microarray, Alexa647 label, 635/667 nm fluorescence, artefact control for SMM control protein annotation, profiling panel (AID 1117). To be noted: alpha-BTX-A647 binding fluorescence, higher = more signal.

Calls of active or inactive are those of the source.

Sequence of Dickkopf-related protein 1 (Homo sapiens) (O94907 whole entry, looked up): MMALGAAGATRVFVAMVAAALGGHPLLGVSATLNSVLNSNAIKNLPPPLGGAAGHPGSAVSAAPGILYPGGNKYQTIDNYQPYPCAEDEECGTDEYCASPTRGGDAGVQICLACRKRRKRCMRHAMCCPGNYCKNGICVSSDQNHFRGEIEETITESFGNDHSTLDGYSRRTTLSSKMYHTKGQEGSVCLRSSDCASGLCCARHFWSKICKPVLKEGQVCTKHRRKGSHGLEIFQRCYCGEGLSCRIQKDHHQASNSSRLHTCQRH
Sequence of Alpha-bungarotoxin (Bungarus multicinctus) (P60615 whole entry, looked up): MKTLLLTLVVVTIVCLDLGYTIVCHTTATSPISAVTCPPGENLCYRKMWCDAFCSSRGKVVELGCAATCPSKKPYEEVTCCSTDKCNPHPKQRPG
Sequence of Left-right determination factor 2 (Homo sapiens) (O00292 whole entry, looked up): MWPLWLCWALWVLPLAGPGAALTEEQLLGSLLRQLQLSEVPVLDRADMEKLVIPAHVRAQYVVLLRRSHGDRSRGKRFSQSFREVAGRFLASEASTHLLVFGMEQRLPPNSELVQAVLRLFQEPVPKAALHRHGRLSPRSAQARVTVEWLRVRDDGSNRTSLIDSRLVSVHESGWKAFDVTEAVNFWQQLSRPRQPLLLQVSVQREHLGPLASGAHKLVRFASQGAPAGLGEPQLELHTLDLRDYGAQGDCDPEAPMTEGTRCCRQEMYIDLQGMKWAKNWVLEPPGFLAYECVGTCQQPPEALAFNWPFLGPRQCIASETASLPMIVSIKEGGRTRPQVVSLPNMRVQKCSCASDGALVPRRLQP
Sequence of Follistatin-related protein 3 (Homo sapiens) (O95633 whole entry, looked up): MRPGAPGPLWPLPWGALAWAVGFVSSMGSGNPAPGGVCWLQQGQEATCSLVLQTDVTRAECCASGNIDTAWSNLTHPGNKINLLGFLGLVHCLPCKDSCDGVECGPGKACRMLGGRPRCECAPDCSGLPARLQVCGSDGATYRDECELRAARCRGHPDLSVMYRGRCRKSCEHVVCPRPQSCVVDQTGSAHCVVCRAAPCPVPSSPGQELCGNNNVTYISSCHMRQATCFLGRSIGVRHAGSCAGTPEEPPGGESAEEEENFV
Sequence of Torsin-1A-interacting protein 1 (Homo sapiens) (Q5JTV8 whole entry, looked up): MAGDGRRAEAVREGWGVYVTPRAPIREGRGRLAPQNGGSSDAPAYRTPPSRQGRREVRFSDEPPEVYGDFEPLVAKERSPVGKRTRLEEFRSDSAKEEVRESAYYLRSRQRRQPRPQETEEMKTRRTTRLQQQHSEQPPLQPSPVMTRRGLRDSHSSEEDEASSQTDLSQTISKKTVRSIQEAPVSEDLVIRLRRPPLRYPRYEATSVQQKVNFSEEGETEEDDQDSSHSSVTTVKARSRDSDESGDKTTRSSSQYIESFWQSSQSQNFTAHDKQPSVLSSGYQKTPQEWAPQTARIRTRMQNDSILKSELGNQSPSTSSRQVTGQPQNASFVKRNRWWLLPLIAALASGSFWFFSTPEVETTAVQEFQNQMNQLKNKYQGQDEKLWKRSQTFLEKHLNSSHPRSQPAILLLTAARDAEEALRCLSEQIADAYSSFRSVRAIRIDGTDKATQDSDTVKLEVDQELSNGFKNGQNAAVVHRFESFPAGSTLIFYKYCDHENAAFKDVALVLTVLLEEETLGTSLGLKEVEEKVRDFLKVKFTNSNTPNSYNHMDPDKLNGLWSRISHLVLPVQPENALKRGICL

As for `COc1ccc(C(=O)Nc2ccc(CN3C(=O)[C@@]4(O[C@@H](CCO)[C@H]([Si](C)(C)c5ccc(OC)cc5)[C@H]4C)c4ccccc43)cc2)cc1`, the composite z-score was found to be 1.32 in [1]; 0.381 in [2]; 0.47 in assay [3]; 0.793 in assay [5]; 1.1 in assay [6]; 0.65 in assay [7]. For the same compound, the composite z-score in assay [8] worked out at 1.45; in assay [9] it was 1.04; in assay [10] it was 1.39; in [11] it was 0.908; in [13], 0.861; in [14] it was 0.0404. Also, the composite z-score in [15] is -0.608; in assay [16], 0.0367; in assay [17] it was -0.0146; in assay [18] it was 0.0395; in assay [19], 1.12; in assay [20] it was 0.643. Besides, the z-score in assay [4] was -3.19 (inactive); in assay [12], -5.15.

Turning to `COc1ccc(C(O)C2C=CC3C(=O)N(C)C(=O)C3N2N2CCCCC2)c2ccccc12` (stereo not given), the composite z-score worked out at 1.17 in [1]; 0.65 in [2]; 0.947 in assay [3]; 0.956 in [5]; 1.29 in assay [6]; 0.344 in assay [7]. Besides, the composite z-score is 1.24 in assay [8]; -0.312 in assay [9]; 0.91 in [10]; 1.43 in [11]; -0.129 in assay [13]; 1.26 in assay [14]. Also, the composite z-score in assay [15] was 0.639; in [16], 0.131; in [17], 0.476; in [18], -0.0646; in [19] it was 0.826; in assay [20], 1.34. For the same compound, the values for the z-score in assay [4] and in [12] were 1.28 (inactive) and -0.534, respectively.

Take `CC(C)c1ccc(NN2C(C(O)c3cc(C(F)(F)F)cc(C(F)(F)F)c3)C=CC3C(=O)N(c4ccccc4)C(=O)C32)cc1` (stereo not given): the composite z-score is 0.91 in assay [1]; 0.74 in assay [2]; 0.8 in assay [3]; -0.329 in assay [5]; 0.543 in [6]; -0.911 in [7]. Besides, the composite z-score in [8] was -0.486; in assay [9], -0.551; in assay [10], 0.655; in [11], 1.35; in [13], -0.931; in [14], 1.55. Also, the composite z-score in assay [15] was 0.647; in assay [16] it was -0.0704; in [17], 0.37; in assay [18] it was 0.897; in [19] it was 0.831; in assay [20] it was 0.817. The z-score is -0.753 (inactive) in assay [4] and -0.748 in [12].

For the compound `CC(C)C[C@@H]1NC(=O)[C@H]2C[C@@H](C(=O)NCCCCCCN(C)C)[C@@H](c3ccc(O)cc3)N2C1=O`, the composite z-score in [1] was 1.44; in assay [2], 0.158; in [3], -0.0008; in [5], 1.2; in [6], 1.32; in assay [7], 0.653. The composite z-score in assay [8] was 1.13; in assay [9], 1.4; in assay [10], 1.12; in assay [11], 1.09; in [13], 1.06; in assay [14] it was -0.631. In addition, the composite z-score in [15] was -1.19; in assay [16], -0.0337; in assay [17] it was 0.207; in assay [18], -0.284; in assay [19], 1.03; in assay [20] it was 0.419. For the same compound, the z-score in [4] is 0.561 (inactive); in assay [12] it was 0.414.

With `Cc1ccc(S[C@]2(C(=O)NCCN3CCOCC3)CC(=O)N(Cc3ccccc3)[C@@H]2c2ccc(CO)cc2I)cc1`, the composite z-score is 1.41 in assay [1]; 0.361 in assay [2]; 1.11 in assay [3]; -1.61 in assay [5]; -1.12 in assay [6]; -1.72 in [7]. Moreover, the composite z-score in assay [8] was -1.24; in assay [9], -1.51; in assay [10], 0.476; in assay [11], 0.0104; in assay [13], -0.601; in assay [14], -0.318. Also, the composite z-score in [15] is -0.431; in assay [16], -0.124; in assay [17] it was -0.17; in assay [18], 0.0323; in [19], -0.914; in assay [20] it was -1.07. For the same compound, the z-score was -1.88 (inactive) in [4] and -3.12 in assay [12].

For `O=C1C2C=CC(C(O)C3CCCCC3)N(Nc3ccc([N+](=O)[O-])cc3)C2C(=O)N1c1ccccc1` (stereo not given), the composite z-score in assay [1] was 1.26; in assay [2] it was -0.236; in assay [3], 0.783; in [5], -0.901; in assay [6], 1.31; in assay [7] it was -1.54. For the same compound, the composite z-score in [8] was -0.677; in assay [9] it was -1.49; in [10], -1.28; in assay [11], 1.37; in assay [13], -1.4; in assay [14], 1.16. Besides, the composite z-score is 0.164 in [15]; -0.0944 in [16]; -0.0035 in assay [17]; 0.283 in assay [18]; 0.721 in assay [19]; 1.96 in [20]. Besides, the z-score in [4] was -1.04 (inactive); in assay [12] it was -0.057.

Values taken from PubChem BioAssay.
